Shown are actives, neighbours in structure and some others; about 21% of the full set was active somewhere.
ELG1 repair inh: ELG1-dependent DNA repair inhibition; HEK293T ELG1-luciferase reporter, luminescence, 16 h; DNA damage induced by 5-fluorouridine; Potency, µM (highest dose often 46.1 µM), for the others: top-dose activity change, negative = inhibition, usual class: inhibitors; hit rate 2.3% among 330,000; AID 504467; note: potency is the fitted concentration of half-maximal effect; nearly all actives have a fitted effect of over 55% in size
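Quantitative HTS, concentration-response format. 2,000 cells/well co-treated with 5-fluorouridine and compound, 16 hr in 5% CO2 at 37 °C; ONE-Glo luminescence read after 30 min.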
DT40 TDP1 CPT: DT40-hTDP1 cell growth loss with CPT; chicken DT40 Tdp1-/-;hTDP1 cells + 20 nM CPT, ATP luminescence, 48 h; Potency, µM (series often up to 46.2 µM), for the others: at the highest dose activity change, negative = growth inhibition, hits mostly inhibitors; hit rate 12% among 420,000; AID 686979; note: potency is the fitted concentration of half-maximal effect; nearly all actives have a fitted effect of over 55% in size
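Cell growth measured by CellTiter-Glo luminescence after a minimum 48 h, 37 C compound exposure with 20 nM CPT in Tdp1-knockout DT40 cells stably expressing hTDP1, seeded 400/well; qHTS titration format.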
DT40 TDP1 no CPT: qHTS for Inhibitors of human tyrosyl-DNA phosphodiesterase 1 (TDP1): qHTS in cells in absence of CPT; DT40 Tdp1-/- hTDP1 cells, no CPT, ATP luminescence, 48 h; Potency, µM (doses to about 46.2 µM), inactives show at the highest dose activity change, negative = growth inhibition, most hits filed as inhibitors; hit rate 15% among 420,000; note: potency is the fitted concentration of half-maximal effect; nearly all actives have a fitted effect of over 55% in size
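Stably hTDP1-transfected Tdp1-null chicken DT40 cells were treated with library compounds minus camptothecin and grown for at least 48 hr at 37 °C, after which cellular ATP was quantified by luminescence.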
IL-1B inflam inh: blocks inflammasome-driven IL-1 beta release. THP-1 LPS/ATP IL-1B secretion, AlphaLISA, 16 h; hits give low values. activity change, % at 57.5 µM. hit rate 4.7% among 360,000; in the data active = activity change below about -50%; inconclusive = mostly about -30% to -49%
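THP-1 cells pretreated 1 hr with compounds (up to 57.5 uM final), then stimulated with LPS (250 ng/mL final) plus ATP (1.25 mM final); secreted IL-1B measured by AlphaLISA after 16 hr, decreased signal indicating inhibition.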
VP16 counter: inhibits Gal4-VP16 luciferase reporter, ROR gamma counter-screen. hit rate 3.5% among 310,000. Drosophila S2 Gal4-VP16 UAS-luciferase, luminescence, 20 h. AID 2546. Potency, µM (highest dose often 53.6 µM), for the others: at the top dose activity, negative = inhibition, hits mostly inhibitors;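 note: Gal4-VP16 expression switched on by copper sulfate through the metallothionein promoter; potency is the fitted concentration of half-maximal effect; nearly all actives have a fitted effect of over 50% in size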
RORg inh: blocks mouse ROR gamma transcriptional activity. P51450. AID 2551. Potency, µM (highest dose often 53.6 µM), inactives show at the highest dose activity change, negative = inhibition, usual class: inhibitors. hit rate 5.4% among 310,000. Drosophila S2 Gal4-RORgamma UAS-luciferase reporter, 20 h; note: potency is the fitted concentration of half-maximal effect; nearly all actives have a fitted effect of over 60% in size
Target sequence (P51450 whole entry, looked up, the tested form may be a part): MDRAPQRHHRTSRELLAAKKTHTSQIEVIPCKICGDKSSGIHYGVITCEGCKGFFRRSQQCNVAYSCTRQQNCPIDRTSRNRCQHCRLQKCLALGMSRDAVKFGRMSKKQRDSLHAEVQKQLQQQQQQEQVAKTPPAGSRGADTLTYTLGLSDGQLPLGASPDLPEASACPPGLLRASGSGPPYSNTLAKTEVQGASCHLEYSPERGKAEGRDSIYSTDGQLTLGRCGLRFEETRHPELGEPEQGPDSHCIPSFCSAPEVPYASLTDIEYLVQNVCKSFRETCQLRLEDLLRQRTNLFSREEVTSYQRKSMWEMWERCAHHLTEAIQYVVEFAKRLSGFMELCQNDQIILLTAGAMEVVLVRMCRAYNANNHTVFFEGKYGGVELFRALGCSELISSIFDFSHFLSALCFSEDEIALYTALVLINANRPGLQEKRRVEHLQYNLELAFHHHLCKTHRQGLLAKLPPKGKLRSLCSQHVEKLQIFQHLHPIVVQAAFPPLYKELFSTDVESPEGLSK
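Drosophila S2 cells stably expressing Gal4-DBD/mouse RORγ fusion under metallothionein promoter plus UAS-luciferase; compound 1 h, then 700 uM CuSO4 induction for 20 h at ambient temperature; inhibition read as reduced luminescence.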
* marks the source's active call; other numbers are inactive results; [ ] = dose if it differs, or a comment. Unless noted, calls come from the whole dose curve; as a rule, active = well fitted curve in the direction sought with a large enough effect; inconclusive = small, poorly fitted or top-dose-only effect, or another doubt; inactive = no such curve, though single readings can be large; an effect the other way counts as inactive or inconclusive. % is set by controls: 0 for no effect and ±100 for the full control effect.

Screening CSc1ccc(S(=O)(=O)N2c3ccccc3CC2C)cc1 (centres undefined) returned ELG1 repair inh -4%, DT40 TDP1 CPT inconclusive, DT40 TDP1 no CPT 21µM*, IL-1B inflam inh 28, VP16 counter -17% and RORg inh 42%[1.91 µM].
For COc1ccc(/C=N/NC(=S)Nc2ccccc2)cc1COc1ccc(Br)cc1 the results were ELG1 repair inh -15%, DT40 TDP1 CPT 15µM*, DT40 TDP1 no CPT inconclusive, IL-1B inflam inh 39, VP16 counter 2.2µM* and RORg inh 0.32µM*.
For COc1cc2c(cc1OC)C(C)N(C(=O)Nc1ccccc1)CC2 (centres undefined) the results were ELG1 repair inh inconclusive, DT40 TDP1 CPT 3.7µM*, DT40 TDP1 no CPT 4.1µM*, IL-1B inflam inh 40, VP16 counter -2% and RORg inh -14%.
`O=P(O)(O)OC1[C@H](O)[C@H](OP(=O)(O)O)C(OP(=O)(O)O)[C@H](OP(=O)(O)O)[C@H]1O` (some centres undefined) gave VP16 counter 0%[1.91 µM] and RORg inh -18%[1.91 µM].
Screening Cc1nc2cc(NC(=O)[C@@H]3C[C@@H](Sc4ccccn4)CN3Cc3ccccc3)ccc2s1 returned DT40 TDP1 CPT 5%[9.04 µM] and DT40 TDP1 no CPT -10%.
Screening Cc1noc2ncnc(N3CCN(c4cccc(Cl)c4)CC3)c12 returned ELG1 repair inh inconclusive, DT40 TDP1 CPT 16µM*, DT40 TDP1 no CPT 9.2µM*, IL-1B inflam inh -8, VP16 counter inconclusive and RORg inh inconclusive.
Screening CCCCCC(=O)Nc1cccc(C2=NOC3(C2)C[C@@H](C(N)=O)N(C(=O)CC(c2ccccc2)c2ccccc2)C3)c1 (some centres undefined) returned ELG1 repair inh inconclusive, DT40 TDP1 CPT 23µM*, DT40 TDP1 no CPT inconclusive, IL-1B inflam inh 0, VP16 counter -4% and RORg inh 30%.
`C[C@]12c3[nH]c4cc(-c5ccco5)ccc4c3CCN1C(=O)[C@@H](CC(=O)NCC13CC4CC(CC(C4)C1)C3)C[C@@H]2C(=O)N1CCOCC1` gave ELG1 repair inh inconclusive, DT40 TDP1 CPT inconclusive, DT40 TDP1 no CPT inconclusive and IL-1B inflam inh -19.
Screening N=c1c(S(=O)(=O)c2ccccc2)cc2c(=O)n3ccccc3nc2n1C1CCCC1 returned ELG1 repair inh 0%, DT40 TDP1 CPT -2%, DT40 TDP1 no CPT inconclusive, IL-1B inflam inh 9, VP16 counter -11% and RORg inh inconclusive.
`Cc1ccc(CNCCCn2cnc(C(=O)Nc3ccc(C)c(C)c3)n2)o1` gave DT40 TDP1 CPT -1%, DT40 TDP1 no CPT -23% and IL-1B inflam inh -22.
Screening Cc1ccc(S(=O)(=O)c2cn(C)c3cc(N4CCCC4)c(F)cc3c2=O)c(C)c1 returned DT40 TDP1 CPT inconclusive and DT40 TDP1 no CPT 23µM*.
For COC(=O)CCC(=O)Nc1sc2c(c1C#N)CCCC2 the results were ELG1 repair inh 20%, DT40 TDP1 CPT 4.6µM*, DT40 TDP1 no CPT 4.6µM*, IL-1B inflam inh 11, VP16 counter 5% and RORg inh 45%.
For O=Cc1ccc(C(=O)O)cc1 the results were ELG1 repair inh 17%, DT40 TDP1 CPT -5%, DT40 TDP1 no CPT -11%, IL-1B inflam inh 3, VP16 counter 0% and RORg inh -6%.
Screening O=C(NNC(=O)c1cccc([N+](=O)[O-])c1)c1ccncc1 returned ELG1 repair inh -5%, DT40 TDP1 CPT 0%, DT40 TDP1 no CPT -2%, IL-1B inflam inh 9, VP16 counter 7% and RORg inh 1%.

Bioassay records deposited in PubChem BioAssay by National Center for Advancing Translational Sciences (NCATS).
